Where “and” joins values, the source holds several entries; their conditions need not be identical. Equal entries are not always repeated. In all, about 5,500 compounds went through this assay and about 2,000 (36%) were called active. About 18% were inconclusive and are not listed. Rule as the data show it: active = normalized growth mostly below about 0.91 (no sharp cut-off); inconclusive = no clear call, values can overlap the other calls; inactive = mostly above about 0.92. The list shows a part of the results.
Assay: chemical genetic growth profiling, strain panel (AID 1159580);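 also: tested at 20 µM; growth read once vehicle control cultures reached saturation at 30 °C; 1 = growth at the plate median or of vehicle wells; lower values mean less growth of the strain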
Details: S. cerevisiae deletion strains, growth OD

Measured: normalized growth

COc1cc(C(=O)N2CCOCC2)cc(OC)c1OC
inactive: locus YAL013W, strain DEP1, active compounds read low 1.01 | locus YAL021C, strain ccr4, active compounds read low 1.01 | locus YAL026C, strain drs2, active compounds read low 0.974 | locus YAL030W, strain snc1, active compounds read low 0.984 | locus YBL061C, strain skt5, active compounds read low 0.967 | locus YBR009C, strain hhf1, active compounds read low 1.01 | locus YBR021W, strain FUR4, active compounds read low 0.997 | locus YBR023C, strain chs3, active compounds read low 0.971 | locus YBR171W, strain sec66, active compounds read low 0.972 | locus YBR229C, strain ROT2, active compounds read low 1.01 | locus YBR231C, strain swc5, active compounds read low 0.983 | locus YBR279W, strain paf1, active compounds read low 0.983 | locus YCL011C, strain gbp2, active compounds read low 0.993 | locus YCL016C, strain dcc1, active compounds read low 1 | locus YCL061C, strain MRC1, active compounds read low 0.978 | locus YCL069W, strain vba3, active compounds read low 0.972 | locus YCR088W, strain abp1, active compounds read low 0.978 | locus YDL005C, strain med2, active compounds read low 0.969 | locus YDL035C, strain GPR1, active compounds read low 1.02 | locus YDL040C, strain nat1, active compounds read low 0.974 | locus YDL074C, strain BRE1, active compounds read low 1.01 | locus YDL101C, strain DUN1, active compounds read low 1.02 | locus YDL134C, strain PPH21, active compounds read low 1.01 | locus YDL185W, strain tfp1, active compounds read low 1.01 | locus YDR001C, strain nth1, active compounds read low 0.98 | locus YDR069C, strain doa4, active compounds read low 0.992 | locus YDR137W, strain rgp1, active compounds read low 0.989 | locus YDR150W, strain NUM1, active compounds read low 1.02 | locus YDR159W, strain sac3, active compounds read low 0.961 | locus YDR162C, strain NBP2, active compounds read low 1 | locus YDR195W, strain ref2 0.937 | locus YDR297W, strain sur2, active compounds read low 0.999 | locus YDR334W, strain swr1, active compounds read low 0.966 | locus YDR335W, strain msn5, active compounds read low 0.979 | locus YDR392W, strain spt3, active compounds read low 1.02 | locus YEL003W, strain gim4, active compounds read low 0.985 | locus YEL037C, strain rad23, active compounds read low 0.988 | locus YEL061C, strain CIN8 (second series), active compounds read low 0.964 | locus YEL061C, strain CIN8, active compounds read low 1 | locus YER015W, strain faa2, active compounds read low 0.989 | locus YER016W, strain bim1, active compounds read low 0.987 | locus YER111C, strain swi4, active compounds read low 0.945 | locus YER155C, strain BEM2 (second series), active compounds read low 0.994 | locus YER155C, strain BEM2, active compounds read low 1.01 | locus YER167W, strain BCK2, active compounds read low 1.02 | locus YFR010W, strain ubp6, active compounds read low 0.962 | locus YGL167C, strain pmr1, active compounds read low 0.971 | locus YGL173C, strain kem1, active compounds read low 0.985 | locus YGL227W, strain vid30, active compounds read low 0.978 | locus YGL240W, strain doc1, active compounds read low 0.991 | locus YGL248W, strain PDE1, active compounds read low 1.01 | locus YGL253W, strain hxk2, active compounds read low 0.97 | locus YGR078C, strain PAC10, active compounds read low 1 | locus YGR229C, strain SMI1, active compounds read low 1.01 | locus YHR013C, strain ard1, active compounds read low 0.997 | locus YHR027C, strain rpn1, active compounds read low 0.995 | locus YHR030C, strain SLT2, active compounds read low 1.01 | locus YHR079C, strain IRE1, active compounds read low 1.04 | locus YHR129C, strain ARP1, active compounds read low 0.998 | locus YHR142W, strain chs7, active compounds read low 0.982 | locus YIL066C, strain RNR3, active compounds read low 1.02 | locus YIL073C, strain SPO22, active compounds read low 1.09 | locus YJL092W, strain hpr5, active compounds read low 0.972 | locus YJL095W, strain BCK1 (second series), active compounds read low 0.979 | locus YJL095W, strain BCK1, active compounds read low 0.991 and 0.987 | locus YJL115W, strain asf1, active compounds read low 0.987 | locus YJL129C, strain trk1, active compounds read low 0.958 | locus YJL134W, strain LCB3, active compounds read low 1.01 | locus YJL154C, strain vps35, active compounds read low 0.974 | locus YJL164C, strain tpk1, active compounds read low 0.999 | locus YJL166W, strain qcr8, active compounds read low 1.02 | locus YJL187C, strain SWE1 (second series), active compounds read low 1.01 | locus YJR043C, strain POL32, active compounds read low 1.02 | locus YJR066W, strain TOR1, active compounds read low 0.984
active: locus YCL029C, strain bik1, active compounds read low 0.726 | locus YDL192W, strain arf1, active compounds read low 0.101 | locus YDR101C, strain arx1, active compounds read low 0.494 | locus YDR318W, strain mcm21, active compounds read low 0.0684 | locus YDR388W, active compounds read low 0.0657 | locus YDR502C, strain sam2, active compounds read low 0.111 | locus YER110C, active compounds read low 0.264 | locus YGL078C, strain dbp3, active compounds read low 0.138 | locus YGL086W, strain mad1, active compounds read low 0.0586 | locus YGR135W, strain pre9, active compounds read low 0.0725 | locus YGR252W, strain gcn5, active compounds read low 0.211 | locus YHR079C, strain IRE1 (second series), active compounds read low 0.578 | locus YHR094C, strain hxt1, active compounds read low 0.127 | locus YHR200W, strain rpn10, active compounds read low 0.122 | locus YIL125W, strain kgd1, active compounds read low 0.198 | locus YIR030C, strain dcg1, active compounds read low 0.292 | locus YJL168C, strain set2, active compounds read low 0.202

— PubChem BioAssay AID1159580 (chemical genetic matrix, 2015)
